Screening data (PubChem BioAssay)
FMDV inh – blocks foot and mouth disease virus; FMDV antiviral cell-based qHTS; Potency, µM (top dose mostly 57.9 µM), hits mostly inhibitors; actives 1.2% (n = 410,000); AID 1159524; calls by dose curve; tested in HEK293T cells; note: read-out not given here; nearly all actives have a fitted effect of over 45% in size
HCV inhibitor – HCV inhibition | actives 3.4% (n = 340,000) | Potency, µM (top dose mostly 41.8 µM), actives largely listed as inhibitors | Huh7.5.1 HCVcc-Cre infection, luciferase reporter, 44 h
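HCVcc-Cre virus at an moi near 0.5 was added right after compound to cells cultured 4 h from seeding (1,000 cells/well). Luciferase activity was determined 44 h later, 15 min after substrate addition at RT.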
LASV entry inh – blocks Lassa virus binding to or entry into cells; actives 1.2% (n = 300,000); Lassa virus pseudotype entry inhibition, cell reporter; AID 540256; Potency, µM (series often up to 37.9 µM), actives largely listed as inhibitors; calls by dose curve; tested in HEK293 cells; note: nearly all actives have a fitted effect of over 50% in size
HCMV antiviral – inhibitors of human cytomegalovirus. HFF cells, HCMV-luciferase reporter, 72 h; active compounds read low. activity change, negative = inhibition, % at 57.5 µM. actives 4.5% (n = 410,000). AID 1259415; in the data active = activity change below about -60%; inconclusive = no clear call, values can overlap the other calls; inactive = above about -39%
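Screen run at 2 compound doses on HFFs infected with reporter HCMV, MOI 1 PFU/cell. Luciferase activity from cell lysates at 72 h post infection gave inhibition relative to buffer-only and Salinomycin wells.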
MARV entry inh – inhibitors of Marburg virus binding or cell entry; AID 540276; Potency, µM (top dose mostly 37.8 µM), usual class: inhibitors; Marburg virus pseudotyped entry inhibition, cell reporter; actives 1.8% (n = 300,000); calls by dose curve; tested in HEK293 cells
Giardia FBPA inh – Giardia lamblia aldolase inhibition | actives 0.71% (n = 290,000) | purified Giardia FBPA | Potency, µM (titrated, usually from 59.6 µM), most hits filed as inhibitors; note: nearly all actives have a fitted effect of over 55% in size
Target sequence (A8B2U2 whole entry, looked up): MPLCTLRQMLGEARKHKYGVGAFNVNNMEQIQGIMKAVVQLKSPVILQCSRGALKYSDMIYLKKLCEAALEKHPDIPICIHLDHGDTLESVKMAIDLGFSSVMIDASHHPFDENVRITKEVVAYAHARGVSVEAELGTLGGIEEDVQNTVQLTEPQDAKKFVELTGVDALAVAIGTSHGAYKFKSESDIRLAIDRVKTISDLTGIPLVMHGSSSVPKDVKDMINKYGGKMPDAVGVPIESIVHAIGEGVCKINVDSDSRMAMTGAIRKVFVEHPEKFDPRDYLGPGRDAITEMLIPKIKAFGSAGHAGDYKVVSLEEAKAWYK
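40 nM FBPA preincubated 10 min at RT with compound (up to 57.5 uM final), then substrate plus GAPDH/TPI/NAD/arsenate coupling and diaphorase/resazurin added. Fluorescence read after 20 min at RT, 525/598 nm.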
A number is an active result; . = inactive; ? = inconclusive; / = not tested or not shown; [ ] = another dose, or the depositor's remark. An excerpt weighted towards active compounds, which were near 8.3% of everything screened. Unless noted, calls come from the whole dose curve; as a rule, active = well fitted curve in the direction sought with a large enough effect; inconclusive = small, poorly fitted or top-dose-only effect, or another doubt; inactive = no such curve, though single readings can be large; an effect the other way counts as inactive or inconclusive.

SMILES	FMDV inh	HCV inhibitor	LASV entry inh	HCMV antiviral	MARV entry inh	Giardia FBPA inh
CS(=O)(=O)NCCNc1ccc(C(F)(F)F)cc1[N+](=O)[O-]	.	.	/	.	/	.
Cc1cc(C)n2c(SCC(=O)N3CCN(S(=O)(=O)c4ccc(Cl)cc4)CC3)nnc2n1	.	.	.	-73.2	.	.
CO/N=C1\CCCc2c(C(=O)NN)sc(SC)c21	.	.	?	-66	?	.
O=c1c(-c2ccc(O)cc2)coc2cc(O[C@@H]3O[C@H](CO)[C@@H](O)[C@H](O)[C@H]3O)cc(O)c12	/	/	/	/	/	.
CCC[C@@H](CN[C@@H](CNC)C(C)C)NCCCCc1ccccc1	.	?	/	?	/	?
CCN(c1cccc(C)c1)c1ncnc2c1cnn2-c1cccc(Cl)c1	.	/	.	.	/	/
O=[N+]([O-])c1ccc(-c2nc(Cl)c3c(n2)CCCC3)o1	.	/	/	-69.0	/	/
CN1CCN(NC(=O)c2ccc(F)cc2)CC1	.	.	.	.	.	.
N[C@@H](Cc1ccc(N(CCCl)CCCl)cc1)C(=O)O	.	?	/	.	5.8µM	/
Cc1ccc(-c2csc3ncnc(N4CCN(c5ccccc5O)CC4)c23)cc1	.	?	?	.	?	/
CC(=O)N1N=C(c2ccco2)CC1c1ccco1 (centres undefined)	.	.	.	.	.	.
CN1C[C@H](C(=O)N[C@]2(C)O[C@@]3(O)C4CCCN4C(=O)[C@H](Cc4ccccc4)N3C2=O)C[C@@H]2c3cccc4[nH]cc(c34)C[C@H]21 (some centres undefined)	/	/	/	/	1.12µM	.
CCOC(=O)c1cccc(NC(=O)C2CCN(S(=O)(=O)c3cccs3)CC2)c1	25.1µM	?	?	.	?	.
CCNC(=S)N1CCN(c2ccccn2)CC1	.	.	.	.	.	.
O=C1CN(C(=O)CSc2nc3ccccc3n2CCc2ccccc2)c2ccccc2N1	.	.	.	-60	?	.
CC(=O)[C@@]1(O)CC[C@H]2C3CCC4=CC(=O)CC[C@]4(C)C3CC[C@@]21C (some centres undefined)	/	/	/	/	.	.
COc1ccc(OC)c2sc(N3CCc4ccccc4C3)nc12	.	?	.	-76	.	.
COc1ccc(OCC(=O)N2CCN(c3cccc(Cl)c3)CC2)cc1	.	.	.	.	?	.
COC(=O)c1c(C)[nH]c(C(=O)/C=C/c2ccccc2)c1C	.	.	.	.	?	.
CN(C)S(=O)(=O)c1ccc(C(=O)Nc2nc3ccccc3[nH]2)cc1	.	.	/	.	.	.
CCOc1ccc(NS(=O)(=O)c2cc(NC(=O)c3cccc(C)c3)ccc2Cl)cc1	.	11µM	16µM	?	?	.
CCN1CCN(c2sc(S(=O)(=O)CC)nc2S(=O)(=O)c2ccc(C)cc2)CC1	.	/	/	-71.9	/	/
O=C(CSc1nc2ccsc2c(=O)n1Cc1ccccc1F)NCc1ccccc1Cl	.	/	.	-91	/	/
COC(=O)c1c(N)sc(C(=O)NCCc2ccccc2)c1C	6.3µM	?	?	?	5µM	.
Cc1ccc(C)c(N=Nc2ccc(O)c3ncccc23)c1	?	6.31µM	/	-83.7	/	.
SMILES	FMDV inh	HCV inhibitor	LASV entry inh	HCMV antiviral	MARV entry inh	Giardia FBPA inh
CCCCC(=O)N1c2ccccc2C(C)(c2ccccc2)CC1(C)C (centres undefined)	.	/	?	.	.	/
COc1ccc(C)cc1NC(=O)c1nn(-c2ccccc2)cc1OC	?	7.1µM	?	.	?	.
C/C=C/c1ccc(OCC(=O)Nc2cc(S(=O)(=O)N3CCOCC3)ccc2N2CCCC2)c(OC)c1	.	10µM	?	?	?	/
CC1CCCN(c2cccc3c2S(=O)(=O)N(Cc2cccc(Cl)c2)[C@@H](C)[C@H](c2ccccc2)O3)C1 (some centres undefined)	/	/	/	.	/	/
CN(C)S(=O)(=O)Oc1ccc(Cl)cc1C(=O)Nc1cccc(C(F)(F)F)c1	.	11.2µM	.	.	.	.
CCOc1ccc(OCC)c(NC(=O)CSc2nc3c(c(=O)n(C)c(=O)n3C)n2C(C)C)c1	/	10µM	?	-62.5	?	.
